Out of some 330,000 compounds screened, about 1,700 (0.52%) were called active. This excerpt belongs to a sample that is enriched for actives. Unmarked numbers belong to inactive results.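 How the source made its calls: active means GFP response versus DMSO above a set limit, roughly screen mean plus 3 SD (cut at about 180% in these data); inconclusive means fewer than 70 cells counted for a yeast strain; inactive means the rest.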
Assay: TOR pathway GLN3 branch reporter MEP2-GFP changes – S. cerevisiae, multiplex flow cytometry, MLPCN library, primary screen (AID 2016);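 further: median GFP fluorescence of the barcode-gated MEP2-GFP cells per well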
Details: S. cerevisiae MEP2-GFP strain, 3 h, at 10 µM, active compounds read high, 100% = DMSO control level

Row | SMILES | GFP response vs DMSO
1 | COc1ccc(C(=O)N(Cc2ccccc2)c2ccc(C)cc2)cc1S(=O)(=O)N1CCOCC1 | 103%
2 | O=C(NCC1CCCO1)/C(=C\c1ccco1)NC(=O)c1ccccc1 (stereo not given) | 102%
3 | CCC1(C)Cc2c(sc3[nH]c(=S)n(Cc4ccccc4)c(=O)c23)CO1 (stereo not given) | 234% [may fluoresce violet] (active)
4 | CCSC1=NCCN1C(=O)c1ccc(S(=O)(=O)N(CC)CC)cc1 | 106%
5 | Cc1ccc(-c2nc(CS(=O)(=O)CC(=O)NCc3ccc4c(c3)OCO4)c(C)o2)cc1 | 102%
6 | CCOC(=O)N1CCN(S(=O)(=O)c2ccc(-n3cnnn3)cc2)CC1 | 93.2%
7 | O=C(CC(n1cncn1)C(Cl)(Cl)Cl)c1ccc([N+](=O)[O-])cc1 (stereo not given) | 91.9%
8 | C[C@H]1CCC(=O)N([C@H](CSc2ccccc2)Cc2ccccc2)CC1 | 93.7%
9 | Cc1ccc(C(=O)N/C(=C\c2ccco2)C(=O)N2CCSCC2)cc1C | 109%
10 | CCC(CO)Oc1cc(NC(=O)c2ccc(Cl)cc2)c2ncn(C(C)C)c2c1 (stereo not given) | 102%
11 | O=C(Nc1ccc(S(=O)(=O)NCC2CCCO2)cc1)c1ccc(F)cc1 (stereo not given) | 101%
12 | O=C(Nc1nccs1)c1cc(S(=O)(=O)N2CCOCC2)c(Cl)cc1Cl | 97.8%
13 | Cc1ccc(SCc2cc(=O)[nH]c(N3CCCCC3)n2)cc1 | 96.5%
14 | Cc1ccc(C23CC4CC(CC(C(=O)NCC(=O)O)(C4)C2)C3)cc1 | 292% [may fluoresce violet] (active)
15 | O=C(CC1CCCCC1)NCc1ccc(F)cc1 | 92.1%
16 | CCOC(=O)c1cnc(SCC(=O)Nc2ccccc2C(=O)OC)nc1N | 98.3%
17 | O=C(CCc1ccc(S(=O)(=O)N2CCOCC2)cc1)NN=C1CCCCCCC1 | 104%
18 | Cc1ccc2cc3cc(C(=O)N4CCCCCC4)oc3nc2c1 | 97.2%
19 | O=C(CS(=O)(=O)c1cn(Cc2cccc(F)c2)c2ccccc12)N1CCCCC1 | 236% [may fluoresce violet] (active)
20 | CCCS(=O)(=O)Nc1ccc(-c2cn3c(n2)SCC3)cc1 | 255% [may fluoresce violet] (active)
